Hits are enriched below; roughly 18% of the tested compounds scored in any of these assays.
DT40 TDP1 no CPT = qHTS for Inhibitors of human tyrosyl-DNA phosphodiesterase 1 (TDP1): qHTS in cells in absence of CPT; DT40 Tdp1-/- hTDP1 cells, no CPT, ATP luminescence, 48 h; Potency, µM (series often up to 46.2 µM), inactives show at the highest dose activity change, negative = growth inhibition, hits mostly inhibitors; hit rate 15% among 420,000; note: nearly all actives have a fitted effect of over 55% in size
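Readout: luminescence from CellTiter-Glo after 30 min in the dark at RT. Cells: DT40 Tdp1-/- with stable hTDP1, 400/well. Exposure: compounds alone, ≥48 hr, 37 °C.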
VDR inhibitor = blocks the human vitamin D receptor; VDR-SRC2-3 peptide fluorescence polarization, 2 h; P11473; AID 504847; Potency, µM, for inactives: max response, negative = inhibition, usual class: inhibitors; hit rate 0.93% among 400,000
Target sequence (P11473 whole entry, looked up): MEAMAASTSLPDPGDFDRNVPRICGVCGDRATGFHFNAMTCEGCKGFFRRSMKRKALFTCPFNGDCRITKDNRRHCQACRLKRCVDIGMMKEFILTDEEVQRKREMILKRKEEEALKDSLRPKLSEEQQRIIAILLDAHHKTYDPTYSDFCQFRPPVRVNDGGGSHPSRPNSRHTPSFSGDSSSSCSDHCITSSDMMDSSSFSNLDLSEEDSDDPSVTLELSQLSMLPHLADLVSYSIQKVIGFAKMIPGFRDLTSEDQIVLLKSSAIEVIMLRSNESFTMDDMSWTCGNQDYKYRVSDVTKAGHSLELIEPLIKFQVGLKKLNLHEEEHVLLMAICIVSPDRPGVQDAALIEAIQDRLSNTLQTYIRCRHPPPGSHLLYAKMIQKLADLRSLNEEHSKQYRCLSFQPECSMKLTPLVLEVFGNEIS
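Measured by FP: displacement of SRC2-3 coactivator peptide from VDR by library compounds, following a two-hour ambient incubation.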
TDP1 cell CPT = growth inhibition of DT40 Tdp1-/-;hTDP1 cells with camptothecin (screen for TDP1 inhibitors); chicken DT40 Tdp1-/-;hTDP1 cells + 20 nM CPT, ATP luminescence, 48 h; Potency, µM (titrated, usually from 46.2 µM), inactives show at the top dose activity change, negative = growth inhibition, usual class: inhibitors; hit rate 12% among 420,000; AID 686979; note: nearly all actives have a fitted effect of over 55% in size
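Chicken DT40 Tdp1-/- cells complemented with human TDP1, 400 cells/well, exposed to compounds plus 20 nM camptothecin for at least 48 h at 37 C; viability read as ATP content by CellTiter-Glo luminescence.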
GCN5L2 inh = blocks human GCN5L2 histone acetyltransferase. Q92830. GCN5L2 HAT assay, ThioGlo1 CoA-SH fluorescence. Potency, µM (titrated, usually from 58.9 µM), for inactives: at the highest dose activity change, negative = inhibition, usual class: inhibitors. hit rate 0.21% among 390,000
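Titration-based screen in which CoA formation is detected via maleimide probe ThioGlo1 (50uM) turning fluorescent on thiol reaction; substrates H3(1-25) 75uM and acetyl-CoA 70uM, GCN5L2 20nM, 20 min incubation at room temperature.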
TDP1 block = blocks human tyrosyl-DNA phosphodiesterase 1. Q9NUW8. recombinant TDP1, AlphaScreen DNA substrate cleavage. Potency, µM (titrated, usually from 130 µM), for the others: top-dose activity change, negative = inhibition, most hits filed as inhibitors. hit rate 0.28% among 350,000; note: nearly all actives have a fitted effect of over 40% in size
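AlphaScreen read-out: signal falls as enzyme removes the 3' tyrosine-FITC from a 5'-biotinylated DNA oligo (15 nM, 5 min, RT). Enzyme was E. coli-made recombinant Tdp1 at 1 nM, exposed to compound for 15 min beforehand; beads 10 ug/ml, 10 min.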
PLK1 PBD inh = PLK1 (human) polo-box domain binding inhibition; P53350; Plk1 PBD binding of FITC phosphopeptide, fluorescence polarization; Potency, µM, for inactives: max response, negative = inhibition, usual class: inhibitors; hit rate 2.8% among 360,000; note: series mostly up to about 57 µM; nearly all actives have a fitted effect of over 65% in size
* hit, by the source's call; ? = inconclusive; . = not tested or not shown; [ ] = dose if it differs, or a comment. Calls come from the whole dose curve; as a rule, active = well fitted curve in the direction sought with a large enough effect; inconclusive = small, poorly fitted or top-dose-only effect, or another doubt; inactive = no such curve, though single readings can be large; an effect the other way counts as inactive or inconclusive. % is set by controls: 0 for no effect and ±100 for the full control effect; potency is the fitted concentration of half-maximal effect.

SMILES	DT40 TDP1 no CPT	VDR inhibitor	TDP1 cell CPT	GCN5L2 inh	TDP1 block	PLK1 PBD inh
CN(C)c1ccc(NC(=O)CCN2C(=O)c3cccc([N+](=O)[O-])c3C2=O)cc1	17%	-11%	0%	-11%	.	-6%
CCCCN1C(=O)C(=O)N(CC(=O)Nc2cc(OCC)c(N3CCOCC3)cc2OCC)C1=O	12%	-3%	1%	-4%	3%	-18%
Cc1ccc(Cn2c(C(CO)Nc3nc(-c4ccc(F)cc4)cs3)nc3ccccc32)cc1 (stereo not drawn)	16µM*	-15%	?	.	.	-10%
Cc1ccc(C)c(C(=O)OCC(=O)Nc2ccc(N3CCOCC3)cc2)c1	-13%	2%	3%	-1%	-7%	-28%
COc1cc2c(cc1OC)CN(CC(=O)Nc1ccccc1C(=O)NCc1ccccc1)CC2	15µM*	2%	29µM*	-4%	12%[0.0935 µM]	1%
Oc1ccccc1Nc1nc(-c2ccccc2O)nc2ccccc12	-30%	-1%	-2%	15%	.	2%
COc1cccc(C=C2Cc3ccccc3C2=O)c1	-13%	.	1%	.	.	-3%
COc1cc(CNC(=O)c2cc(-c3cc(Cl)ccc3C)n[nH]2)cc(OC)c1	?	.	26µM*	.	.	-12%
Cc1ccccc1Nc1c(-c2cccc(N(C)C)c2)nc2ccc(Br)cn12	23µM*	-3%	13µM*	-10%	10%	.
NS(=O)(=O)c1ccc(CCNCc2ccccc2OCc2ccc(Cl)cc2)cc1	?	18%	23µM*	1%	.	-10%
COc1ccc(C(CNC(=O)c2oc3cc(C)c(C)cc3c2C)N2CCCCC2)cc1 (stereo not drawn)	9.2µM*	10%	13µM*	4%	6%	-13%
N#Cc1c(C#N)c(-c2ccccc2)n(-c2ccccc2)c1N	12µM*	1%	15µM*	-1%	8%	-13%
COc1ccc(Cl)cc1-c1cc(C(=O)NCc2cc(C(F)(F)F)cc(C(F)(F)F)c2)[nH]n1	15µM*	.	?	.	.	6%
C[C@@H]1CN(S(=O)C(C)(C)C)[C@H](CCO)/C1=C\CCO (stereo partly drawn)	0%	-19%	1%	.	.	0%
O=C(/C=C/c1ccccc1)c1ccc(O)cc1	?	45µM*	?	-12%	15%[56.1 µM]	.
O=C1NN(c2cccc(Br)c2)C(=O)/C1=C/c1ccc(-c2cc([N+](=O)[O-])ccc2O)o1	-14%	-16%	1%	-6%	.	19µM*
NC(=O)c1ccc(N2CCN(c3ccccc3O)CC2)c([N+](=O)[O-])c1	?	-16%	-22%	-2%	3%	-13%
Cc1ccc(C2c3c(oc4cc(C)c(C)cc4c3=O)C(=O)N2CCCN2CCOCC2)cc1 (stereo not drawn)	?	-7%	?	4%	3%	-22%
COc1ccccc1NC(=O)N1CCCC1	-6%	-6%	?	7%	-2%	1%
Cc1ccc(NC(=O)CNC(=O)C2CCCCC2)nc1	3%	-10%	-10%	-4%	-1%	-4%
Cn1c(-c2ccc3ccccc3n2)nc2cnccc21	15µM*	3%	18µM*	-1%	6%	-3%
CC(C)(C)N1C(=O)[C@@H]2[C@H]3C(=CC[C@H]2C1=O)C(=O)[C@H]1O[C@H]1[C@H]3O	.	.	.	.	-3%[21 µM]	.
CCc1ccc(C(O)(C(C)C)C(CN2CCOCC2)c2ccccc2)cc1 (stereo not drawn)	16µM*	-6%	16µM*	-2%	.	5%
CCc1c(N)nc(N)nc1Nc1ccc(C)c(C)c1	15µM*	-5%	?	.	.	-2%
CCCCN1C(=O)C(CC(=O)NCC2CCCCC2)CC(C(=O)N2CCOCC2)=C1C (stereo not drawn)	-26%	.	-12%	.	.	4%
SMILES	DT40 TDP1 no CPT	VDR inhibitor	TDP1 cell CPT	GCN5L2 inh	TDP1 block	PLK1 PBD inh
CCCCCCCCN1C(=O)[C@H](CC(=O)NCc2ccc(C)o2)C[C@@]2(C(=O)OC)CC(C)(C)CC=C12	8.2µM*	.	12µM*	.	.	-13%
Cc1ccc(-c2cc(C(=O)NN3CCOCC3)c3cc(Br)ccc3n2)o1	?	-22%	?	-19%	3%	-10%
O=C(O)c1ccccc1C(=O)NCCc1c(C(=O)O)[nH]c2ccc(F)cc12	-4%	-11%	2%	-3%	-1%	-18%
CCOc1ccc(NC(=O)c2ccc3c(c2)CCN3S(=O)(=O)CC)cc1	?	-6%	-11%	-8%	9%	.
CC(=O)c1c(C)n(-c2ccc(C)cc2C)c2ccc(O)cc12	-22%	17%	?	-12%	.	-6%
CCN(CC)CCNC(=O)c1sc2ncccc2c1-n1cccc1	14%	5%	-6%	-7%	1%	.
CC(C)(C)NC(=S)N1CCC2CC1c1cc(-c3ccc4c(c3)OCO4)ccc12 (stereo not drawn)	?	.	?	.	.	-8%
C=C(Br)Cn1c(CCC)nc2ccccc21	?	17%	?	-12%	2%	-6%
CCOC(=O)C1(Cc2cccc(Cl)c2)CCCN(C(=O)c2cc(CC)on2)C1 (stereo not drawn)	16µM*	-11%	?	-10%	1%	1%
COc1ccc(NC(=O)c2ccco2)cc1NC(=O)C(C)(C)Oc1ccc(Cl)cc1	?	-6%	18µM*	-2%	7%	.
COc1ccc(OCC2c3cc(OC)c(OC)cc3CCN2C(=O)C(C)C)cc1 (stereo not drawn)	23µM*	-17%	?	-7%	2%	27µM*
CN(C)c1ccc(NC(=O)Cn2c(SCc3ccc(F)cc3)nc3cccnc32)cc1	?	6%	?	-7%	7%	.
C=CCC[C@H](Cc1ccc(F)cc1)C(=O)OC[C@H](Cc1c[nH]c2ccccc12)NC(=O)[C@@H](CC=C)CC(=O)N(CCO)Cc1ccccc1	?	-14%	?	-11%	3%	-9%
Cc1nn(Cc2ccc(C(=O)N3c4ccc(F)cc4CCC3C)o2)c(C)c1Br (stereo not drawn)	16µM*	-6%	21µM*	-5%[0.501 µM]	2%	-11%
O=C(O)C[C@H]1c2ccccc2S(=O)(=O)N1c1ccccc1	-25%	2%	?	.	.	1%
O=C1CCN(Cc2ccccc2)CCN1[C@H](COc1ccccc1)Cc1ccccc1	21µM*	-14%	21µM*	-5%	.	-7%
Cc1c(C(=O)Nc2cccc(-c3nc4ccccc4s3)c2)oc2ccc(F)cc12	15µM*	1%	?	-2%	-2%	.
Cc1nc2nc(NCc3ccc(Br)cc3)[nH]n2c(=O)c1Cc1ccccc1	?	17%	?	-2%	6%	.
O=C(CSc1cn(CCNC(=O)c2ccccc2F)c2ccccc12)Nc1ccc2c(c1)OCCO2	16µM*	-9%	23µM*	0%	10%	.
Cc1c(NC(=O)COc2ccc(C(C)C)cc2)c(=O)n(-c2ccccc2)n1C	-3%	-1%	-18%	-3%	4%	-5%
Oc1ccccc1C(=S)N1CCCCC1	?	-22%	-7%	1%	2%	27µM*
